# Data: the supplement of paper PMC4022240
# ± gives the standard deviation.
# T1: HaloTag-ATRX ADD domain (163-292)
# T1 chain: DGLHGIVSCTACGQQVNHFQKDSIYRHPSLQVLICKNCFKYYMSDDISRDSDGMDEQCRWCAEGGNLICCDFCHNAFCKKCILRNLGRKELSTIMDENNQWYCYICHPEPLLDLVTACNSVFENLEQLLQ
# Tests used:
# Experiment in all cases: peptide microarray binding signal (635 nm), min-max normalized on array (fraction of array maximum); higher = stronger binding
# [1] = target: T1, HaloTag-ATRX ADD domain (163-292)
# Outline: (§1)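 Triplicate spots of histone 13-mer peptide–cellulose conjugates with a Cy3 tracer were printed on nitrocellulose and probed for 1 h at 4°C with biotin-labelled HaloTag reader fusions (10 nM to 1 μM) plus streptavidin-Alexa Fluor 647 or rabbit histone antibodies (1:10,000 to 1:2,000) plus anti-rabbit Alexa 647. An Axon GenePix 4000B read the 635 nm channel. Binding signal is the spot-triplicate mean intensity after min-max scaling within each library.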
# [2] = target: HaloTag-ING2 PHD (mouse Ing2 200-280)
# Outline: as §1
# [3] = target: anti-H3K4me3 antibody ab8580
# Outline: as §1
# [4] = target: anti-H3K9me3 antibody ab8898
# Outline: as §1
# [5] = peptide region: H3 5-17, peptide modifications: H3S10ph H3K14me1, binder concentration: 1:2,000 dilution
# [6] = peptide region: H3 5-17, peptide modifications: H3S10ph H3K14me1, binder concentration: 1:10,000 dilution
# [7] = peptide region: H3 5-17, peptide modifications: H3S10ph H3T11ph, binder concentration: 1:2,000 dilution
# [8] = peptide region: H3 5-17, peptide modifications: H3S10ph H3T11ph, binder concentration: 1:10,000 dilution
# [9] = peptide region: H3 5-17, peptide modifications: H3R8me2s H3K9me3, binder concentration: 1:2,000 dilution
# [10] = peptide region: H3 5-17, peptide modifications: H3R8me2s H3K9me3, binder concentration: 1:10,000 dilution
# [11] = peptide region: H3 11-23, peptide modifications: H3K14ac H3K18ac, binder concentration: 1:2,000 dilution
# [12] = peptide region: H3 11-23, peptide modifications: H3K14ac H3K18ac, binder concentration: 1:10,000 dilution
# [13] = peptide region: H3 5-17, peptide modifications: H3T11ph H3K14me3, binder concentration: 1:2,000 dilution
# [14] = peptide region: H3 5-17, peptide modifications: H3T11ph H3K14me3, binder concentration: 1:10,000 dilution
# [15] = peptide region: H3 5-17, peptide modifications: H3T11ph H3K14me1, binder concentration: 1:2,000 dilution
# [16] = peptide region: H3 5-17, peptide modifications: H3T11ph H3K14me1, binder concentration: 1:10,000 dilution
# [17] = peptide region: H3 5-17, peptide modifications: H3S10ph H3K14ac, binder concentration: 1:2,000 dilution
# [18] = peptide region: H3 5-17, peptide modifications: H3S10ph H3K14ac, binder concentration: 1:10,000 dilution
# [19] = peptide region: H3 5-17, peptide modifications: H3R8me2s H3K9me2, binder concentration: 1:2,000 dilution
# [20] = peptide region: H3 5-17, peptide modifications: H3R8me2s H3K9me2, binder concentration: 1:10,000 dilution
# [21] = peptide region: H3 5-17, peptide modifications: H3R8me2s H3K9ac, binder concentration: 1:2,000 dilution
# [22] = peptide region: H3 5-17, peptide modifications: H3R8me2s H3K9ac, binder concentration: 1:10,000 dilution
# [23] = peptide region: H3 5-17, peptide modifications: H3R8me2s, binder concentration: 1:2,000 dilution
# [24] = peptide region: H3 5-17, peptide modifications: H3R8me2s, binder concentration: 1:10,000 dilution
binder,measurement,setting,value
QTARKSTGGKAPR [H3 5-17 Q T A R K Sph T G G Kme A P R],peptide microarray binding signal,"[1]; peptide region: H3 5-17, peptide modifications: H3S10ph H3K14me1, binder concentration: 50 nM",0.00426 ± 0.0003
same,peptide microarray binding signal,"[1]; peptide region: H3 5-17, peptide modifications: H3S10ph H3K14me1, binder concentration: 500 nM",0.007715 ± 7.2e-05
same,peptide microarray binding signal,"[2]; peptide region: H3 5-17, peptide modifications: H3S10ph H3K14me1, binder concentration: 10 nM",0.00424 ± 0.00075
same,peptide microarray binding signal,"[2]; peptide region: H3 5-17, peptide modifications: H3S10ph H3K14me1, binder concentration: 100 nM",0.0102 ± 0.0023
same,peptide microarray binding signal,[3]; [5],0.000396 ± 7e-06
same,peptide microarray binding signal,[3]; [6],0.000399
same,peptide microarray binding signal,[4]; [5],0.00077 ± 4.1e-05
same,peptide microarray binding signal,[4]; [6],0.000404 ± 4.4e-06
QTARKSTGGKAPR [H3 5-17 Q T A R K Sph Tph G G K A P R],peptide microarray binding signal,"[1]; peptide region: H3 5-17, peptide modifications: H3S10ph H3T11ph, binder concentration: 50 nM",0.00295 ± 9.8e-05
same,peptide microarray binding signal,"[1]; peptide region: H3 5-17, peptide modifications: H3S10ph H3T11ph, binder concentration: 500 nM",0.00695 ± 0.00038
same,peptide microarray binding signal,"[2]; peptide region: H3 5-17, peptide modifications: H3S10ph H3T11ph, binder concentration: 10 nM",0.00346 ± 9.7e-05
same,peptide microarray binding signal,"[2]; peptide region: H3 5-17, peptide modifications: H3S10ph H3T11ph, binder concentration: 100 nM",0.016 ± 0.0014
same,peptide microarray binding signal,[3]; [7],0.000302 ± 3.1e-06
same,peptide microarray binding signal,[3]; [8],0.000285 ± 3.1e-06
same,peptide microarray binding signal,[4]; [7],0.00107 ± 0.00014
same,peptide microarray binding signal,[4]; [8],0.000461 ± 8.7e-06
QTARKSTGGKAPR [H3 5-17 Q T A Rme2s Kme3 S T G G K A P R],peptide microarray binding signal,"[1]; peptide region: H3 5-17, peptide modifications: H3R8me2s H3K9me3, binder concentration: 50 nM",0.00251 ± 0.00011
same,peptide microarray binding signal,"[1]; peptide region: H3 5-17, peptide modifications: H3R8me2s H3K9me3, binder concentration: 500 nM",0.00471 ± 9.5e-05
same,peptide microarray binding signal,"[2]; peptide region: H3 5-17, peptide modifications: H3R8me2s H3K9me3, binder concentration: 10 nM",0.00979 ± 0.00031
same,peptide microarray binding signal,"[2]; peptide region: H3 5-17, peptide modifications: H3R8me2s H3K9me3, binder concentration: 100 nM",0.0103 ± 0.00024
same,peptide microarray binding signal,[3]; [9],0.0199 ± 0.0017
same,peptide microarray binding signal,[3]; [10],0.0138 ± 0.0027
same,peptide microarray binding signal,[4]; [9],0.094 ± 0.0025
same,peptide microarray binding signal,[4]; [10],0.0691 ± 0.0084
TGGKAPRKQLATK [H3 11-23 T G G Kac A P R Kac Q L A T K],peptide microarray binding signal,"[1]; peptide region: H3 11-23, peptide modifications: H3K14ac H3K18ac, binder concentration: 50 nM",0.00511 ± 0.00036
same,peptide microarray binding signal,"[1]; peptide region: H3 11-23, peptide modifications: H3K14ac H3K18ac, binder concentration: 500 nM",0.013 ± 0.00068
same,peptide microarray binding signal,"[2]; peptide region: H3 11-23, peptide modifications: H3K14ac H3K18ac, binder concentration: 10 nM",0.00913 ± 0.0004
same,peptide microarray binding signal,"[2]; peptide region: H3 11-23, peptide modifications: H3K14ac H3K18ac, binder concentration: 100 nM",0.0128 ± 0.00072
same,peptide microarray binding signal,[3]; [11],0.00445 ± 0.00038
same,peptide microarray binding signal,[3]; [12],0.00896 ± 0.0029
same,peptide microarray binding signal,[4]; [11],0.00139 ± 6.5e-05
same,peptide microarray binding signal,[4]; [12],0.00115 ± 2e-05
QTARKSTGGKAPR [H3 5-17 Q T A R K S Tph G G Kme3 A P R],peptide microarray binding signal,"[1]; peptide region: H3 5-17, peptide modifications: H3T11ph H3K14me3, binder concentration: 50 nM",0.00257 ± 7.4e-05
same,peptide microarray binding signal,"[1]; peptide region: H3 5-17, peptide modifications: H3T11ph H3K14me3, binder concentration: 500 nM",0.00829 ± 0.00052
same,peptide microarray binding signal,"[2]; peptide region: H3 5-17, peptide modifications: H3T11ph H3K14me3, binder concentration: 10 nM",0.00418 ± 0.00034
same,peptide microarray binding signal,"[2]; peptide region: H3 5-17, peptide modifications: H3T11ph H3K14me3, binder concentration: 100 nM",0.00857 ± 0.0014
same,peptide microarray binding signal,[3]; [13],0.00848 ± 0.002
same,peptide microarray binding signal,[3]; [14],0.00582 ± 0.0016
same,peptide microarray binding signal,[4]; [13],0.0639 ± 0.0075
same,peptide microarray binding signal,[4]; [14],0.0181 ± 0.0023
QTARKSTGGKAPR [H3 5-17 Q T A R K S Tph G G Kme A P R],peptide microarray binding signal,"[1]; peptide region: H3 5-17, peptide modifications: H3T11ph H3K14me1, binder concentration: 50 nM",0.00301 ± 0.00011
same,peptide microarray binding signal,"[1]; peptide region: H3 5-17, peptide modifications: H3T11ph H3K14me1, binder concentration: 500 nM",0.00562 ± 0.00013
same,peptide microarray binding signal,"[2]; peptide region: H3 5-17, peptide modifications: H3T11ph H3K14me1, binder concentration: 10 nM",0.00466 ± 0.00013
same,peptide microarray binding signal,"[2]; peptide region: H3 5-17, peptide modifications: H3T11ph H3K14me1, binder concentration: 100 nM",0.00496 ± 0.00066
same,peptide microarray binding signal,[3]; [15],0.00106 ± 2.3e-05
same,peptide microarray binding signal,[3]; [16],0.0012 ± 3.2e-05
same,peptide microarray binding signal,[4]; [15],0.00112 ± 2.3e-05
same,peptide microarray binding signal,[4]; [16],0.000807
QTARKSTGGKAPR [H3 5-17 Q T A R K Sph T G G Kac A P R],peptide microarray binding signal,"[1]; peptide region: H3 5-17, peptide modifications: H3S10ph H3K14ac, binder concentration: 50 nM",0.0047 ± 0.00015
same,peptide microarray binding signal,"[1]; peptide region: H3 5-17, peptide modifications: H3S10ph H3K14ac, binder concentration: 500 nM",0.0165 ± 0.0018
same,peptide microarray binding signal,"[2]; peptide region: H3 5-17, peptide modifications: H3S10ph H3K14ac, binder concentration: 10 nM",0.0122 ± 0.0017
same,peptide microarray binding signal,"[2]; peptide region: H3 5-17, peptide modifications: H3S10ph H3K14ac, binder concentration: 100 nM",0.0326 ± 0.0032
same,peptide microarray binding signal,[3]; [17],0.00136 ± 0.00015
same,peptide microarray binding signal,[3]; [18],0.0012 ± 3.2e-05
same,peptide microarray binding signal,[4]; [17],0.00435 ± 0.00042
same,peptide microarray binding signal,[4]; [18],0.00213 ± 7.1e-05
QTARKSTGGKAPR [H3 5-17 Q T A Rme2s Kme2 S T G G K A P R],peptide microarray binding signal,"[1]; peptide region: H3 5-17, peptide modifications: H3R8me2s H3K9me2, binder concentration: 50 nM",0.00545 ± 0.0001
same,peptide microarray binding signal,"[1]; peptide region: H3 5-17, peptide modifications: H3R8me2s H3K9me2, binder concentration: 500 nM",0.00886 ± 0.00071
same,peptide microarray binding signal,"[2]; peptide region: H3 5-17, peptide modifications: H3R8me2s H3K9me2, binder concentration: 10 nM",0.0168 ± 0.00063
same,peptide microarray binding signal,"[2]; peptide region: H3 5-17, peptide modifications: H3R8me2s H3K9me2, binder concentration: 100 nM",0.0228 ± 0.0012
same,peptide microarray binding signal,[3]; [19],0.0112 ± 0.0011
same,peptide microarray binding signal,[3]; [20],0.0122 ± 0.002
same,peptide microarray binding signal,[4]; [19],0.0214 ± 0.0029
same,peptide microarray binding signal,[4]; [20],0.0131 ± 0.00022
QTARKSTGGKAPR [H3 5-17 Q T A Rme2s Kac S T G G K A P R],peptide microarray binding signal,"[1]; peptide region: H3 5-17, peptide modifications: H3R8me2s H3K9ac, binder concentration: 50 nM",0.0102 ± 0.00014
same,peptide microarray binding signal,"[1]; peptide region: H3 5-17, peptide modifications: H3R8me2s H3K9ac, binder concentration: 500 nM",0.0189 ± 0.00053
same,peptide microarray binding signal,"[2]; peptide region: H3 5-17, peptide modifications: H3R8me2s H3K9ac, binder concentration: 10 nM",0.0344 ± 0.0018
same,peptide microarray binding signal,"[2]; peptide region: H3 5-17, peptide modifications: H3R8me2s H3K9ac, binder concentration: 100 nM",0.064 ± 0.0047
same,peptide microarray binding signal,[3]; [21],0.0111 ± 0.0022
same,peptide microarray binding signal,[3]; [22],0.0146 ± 0.00068
same,peptide microarray binding signal,[4]; [21],0.011 ± 0.00081
same,peptide microarray binding signal,[4]; [22],0.00899 ± 0.0016
QTARKSTGGKAPR [H3 5-17 Q T A Rme2s K S T G G K A P R],peptide microarray binding signal,"[1]; peptide region: H3 5-17, peptide modifications: H3R8me2s, binder concentration: 50 nM",0.00245 ± 0.00023
same,peptide microarray binding signal,"[1]; peptide region: H3 5-17, peptide modifications: H3R8me2s, binder concentration: 500 nM",0.00352 ± 0.00033
same,peptide microarray binding signal,"[2]; peptide region: H3 5-17, peptide modifications: H3R8me2s, binder concentration: 10 nM",0.00412 ± 0.00015
same,peptide microarray binding signal,"[2]; peptide region: H3 5-17, peptide modifications: H3R8me2s, binder concentration: 100 nM",0.00184 ± 6.7e-05
same,peptide microarray binding signal,[3]; [23],0.0129 ± 0.0069
same,peptide microarray binding signal,[3]; [24],0.0128 ± 0.0042
same,peptide microarray binding signal,[4]; [23],0.00237 ± 0.00021
same,peptide microarray binding signal,[4]; [24],0.00415 ± 0.00028
